Experimental data as given in PubChem BioAssay (NCI).
About 79,000 compounds went through this panel and 15% of them were active in at least one assay; those are over-represented in the sample as a whole. No stated cut-off is given here; in the data, active means growth inhibition above about 70%; inactive means the rest. Where a SMILES comes first, the peptide text is derived from it. [ ]: non-standard residue; d: D form. The star is where a group is joined. Cbz = O=C(OCc1ccccc1)*; Dha = C=C(N)C(=O)O

Tests used:
[1] = NCI Yeast Anticancer Drug Screen. Data for the rad50 strain (AID 155);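 further: 0% = growth of vehicle-only cultures of the same strain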; conditions: S. cerevisiae rad50 strain growth inhibition; at 50.0 µM; active compounds read high
How it was run: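 Cells are treated with compound, grown, and their growth is then scored against vehicle-only cultures of the same repair-deficient yeast strain.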

[2] = NCI Yeast Anticancer Drug Screen. Data for the mec2-1 strain (AID 157); conditions: S. cerevisiae mec2-1 strain, at 50.0 µM, active compounds read high
How it was run: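 Cells of the genetically defined mec2-1 yeast strain are incubated with test compound. Inhibition of growth is calculated against vehicle-treated controls.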

[3] = NCI Yeast Anticancer Drug Screen. Data for the sgs1 mgt1 strain (AID 161);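 further: 0% = growth of cultures given vehicle only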; conditions: S. cerevisiae sgs1 mgt1 strain, at 50.0 µM, active compounds read high
How it was run: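 Mutant yeast exposed to compound; growth scored against vehicle-only wells.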

[4] = NCI Yeast Anticancer Drug Screen. Data for the cln2 rad14 strain (AID 165);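 further: 0% = growth equal to vehicle treated cultures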; conditions: S. cerevisiae cln2 rad14 strain, at 50.0 µM, active compounds read high
How it was run: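 The screen exposed genetically defined yeast (cln2 rad14) to test compounds and scored growth inhibition relative to vehicle-treated controls.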

[5] = NCI Yeast Anticancer Drug Screen. Data for the bub3 strain (AID 167); conditions: S. cerevisiae bub3 mutant strain, at 50.0 µM, active compounds read high
How it was run: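 Part of a panel of yeast mutants defective in DNA damage repair or cell cycle regulation. Each strain is grown with compound, and inhibition is calculated relative to solvent-treated cultures.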

[6] = NCI Yeast Anticancer Drug Screen. Data for the mlh1 rad18 strain (AID 175); conditions: S. cerevisiae mlh1 rad18 strain growth inhibition; at 50.0 µM; active compounds read high
How it was run: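 Compound-treated yeast growth, normalised to vehicle controls. Strain bears defined DNA repair mutations.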

Measured: growth inhibition

CC(=O)NNc1ccc(C(=O)O)cc1
inactive: [1] 13.2% | [2] 1% | [3] 1.85% | [4] -13.4% | [5] -2.7% | [6] -2.4%

CCOc1ccc(NC(=O)C(=O)C(/C(=N/N)C(=O)OC)c2nc3ccc([N+](=O)[O-])cc3[nH]c2=O)cc1 (stereo unspecified)
inactive: [1] 6.9% | [2] -6% | [3] 3.5% | [4] 13.3% | [5] 7% | [6] 21.9%

CCC(C#N)N(Cc1cccc(CN(C(C)=O)C(C#N)CC)c1)C(C)=O (stereo unspecified)
inactive: [1] -5.9% | [2] -11.7% | [3] -4.15% | [4] -29.9% | [5] -25.7% | [6] -43.9%

O=C1N(CCN2CCC3(CC2)OCCO3)CCN1c1cc(Cl)cc(Cl)c1
inactive: [1] 56.9% | [2] 25.4% | [3] 51% | [4] 34.3% | [5] 24.6% | [6] 37.8%

O=C1CCCC/C1=C\c1ccc([N+](=O)[O-])cc1
inactive: [1] 28.4% | [2] 27.9% | [3] 29.4% | [4] 10.1% | [5] 21.8% | [6] 40.4%

CCCCCC(=O)OCC(COC(=O)CCCCC)OC(=O)CCCCC
inactive: [1] -2.65% | [2] 23.1% | [3] -5.05% | [4] 12.6% | [5] 10.9% | [6] 20.6%

CSc1ccc(NC(=O)Nc2ccccc2F)cc1
inactive: [1] -7.65% | [2] 19.1% | [3] 17.2% | [4] -20.5% | [5] 39.5% | [6] -9.15%

C=C1OC(=O)C(N)=C1C(C)=O
inactive: [1] -2.65% | [2] 23.7% | [3] 9.05% | [4] -5.2% | [5] 3.9% | [6] 12.4%

c1ccc(COc2ccc(OCc3ccccc3)cc2)cc1
inactive: [1] -1.5% | [2] 3.8% | [3] 13.1% | [4] -31.6% | [5] -10.2% | [6] 3%

CC1c2ccc3ccccc3c2C(=O)c2cccc(Cl)c21 (stereo unspecified)
inactive: [1] 0.45% | [2] 31.9% | [3] 14.7% | [4] -42.6% | [5] -5.65% | [6] -1.65%

O=C(O)CSc1n[nH]c(-c2ccccc2)n1
inactive: [1] -14.2% | [2] -4.3% | [3] -7.5% | [4] 2.55% | [5] 2.3% | [6] -9.35%

C/C=C(\Cl)C(OC(C)=O)OC(C)=O
inactive: [1] -1.45% | [2] -0.2% | [3] -6.15% | [4] -6.8% | [5] 18.4% | [6] 2.55%

COC(=O)CCC(=O)Nc1ccccc1C(F)(F)F
inactive: [1] -8.55% | [2] 5.3% | [3] 7.65% | [4] 3.2% | [5] 8.45% | [6] 1%

O=c1c2ccccc2nc(-c2ccccc2)n1-c1cc(C(F)(F)F)cc(C(F)(F)F)c1
inactive: [1] -20.5% | [2] -23% | [3] 7.85% | [4] 10.8% | [5] 4% | [6] 5.95%

O=C(Oc1ccccc1)c1ccc(C(=O)Oc2ccccc2)cc1
inactive: [1] 9% | [2] 28.7% | [3] 15.8% | [4] 3.9% | [5] 43.1% | [6] 11.6%

COc1cc(/C=N/N2CN(C(C)C(=O)O)B(NCCC(C)C)N=C2N)cc(OC)c1 (stereo unspecified)
inactive: [1] 0.85% | [2] -10.4% | [3] 22% | [4] -3.7% | [5] 23.6% | [6] -6%

CC(=O)OC(c1ccc2c(c1)OCO2)C(C)(C)C (stereo unspecified)
inactive: [1] 17% | [2] 14.9% | [3] -7.3% | [4] -33.5% | [5] 8.7% | [6] 7.9%

C=C(NC(=O)CNC(=O)OCc1ccccc1)C(=O)O (Cbz-Gly-[Dha]-OH)
inactive: [1] 3.05% | [2] 11.2% | [3] 7.4% | [4] -9.85% | [5] 15.7% | [6] 14%

COCCNC1CCC2(SCCS2)c2[nH]c3ccccc3c21 (stereo unspecified)
inactive: [1] -10.3% | [2] -12.8% | [3] 15.1% | [4] -14% | [5] -9% | [6] 40.2%

CCCCCCC(=O)O
inactive: [1] 0.75% | [2] -16.4% | [3] -4.85% | [4] -30.3% | [5] -0.1% | [6] 9.9%

CCCCn1cnc2ccc3[nH]c(C)nc3c2c1=O
inactive: [1] 29.4% | [2] -4.85% | [3] 34.1% | [4] -3.55% | [5] -6.35% | [6] 21.4%

CCOC(=O)C1=C2c3ccc4cc(OC)ccc4c3CCC2(C)C(=O)C1 (stereo unspecified)
inactive: [1] -19.1% | [2] 15.5% | [3] -2.55% | [4] -21.1% | [5] -11.2% | [6] -21.1%

Nc1nc(SC2CCCCC2)nc2c1ncn2C1OC(CO)C(O)C1O (stereo unspecified)
inactive: [1] -49.5% | [2] -33% | [3] -8.15% | [4] 0.7% | [5] -4.75% | [6] -13.7%

COc1cccc2c1C(=O)c1c(O)c3c(c(O)c1C2=O)CC(O)(C(C)=O)CC3OC1CC(NC(=O)C(CCCCN)NC(=O)C(N)CCN)C(O)C(C)O1 (stereo unspecified)
inactive: [1] 9.1% | [2] -1.15% | [3] -0.5% | [4] 12.8% | [5] 15.9% | [6] 14.6%

S=c1nc[nH]c2c1ncn2C1OC(COCc2ccccc2)C(OCc2ccccc2)C1OCc1ccccc1 (stereo unspecified)
inactive: [1] 31.2% | [2] 15.1% | [3] 17.4% | [4] 14.7% | [5] 2.1% | [6] 5.9%

CS(=O)(=O)OC(OS(C)(=O)=O)(OS(C)(=O)=O)OS(C)(=O)=O
inactive: [1] 15.9% | [2] 6.2% | [3] 0.65% | [4] -7.9% | [5] -2.4% | [6] 9.3%

CC(C)=C1C(=O)C[C@]2(C)C[C@H]3/C(=C(/C)CCC12)CC[C@@]3(C)O (stereo partly specified)
inactive: [1] 46.5% | [2] -1.25% | [3] 2% | [4] 28.6% | [5] -6.05% | [6] -8.4%

Cc1cc(S(=O)(=O)Nc2n[nH]c(Nc3ccc4ccccc4c3)n2)c(S)cc1Cl
inactive: [1] 34.2% | [2] 5.85% | [3] 29.2% | [4] 36.5% | [5] 35.9% | [6] 39.9%

O=C(Oc1ccc(OC(=O)c2ccc([N+](=O)[O-])cc2)cc1)c1ccccc1
inactive: [1] 9.85% | [2] -2.25% | [3] -1.4% | [4] 26.4% | [5] -3.05% | [6] 5.25%

CN(C)CCC(=O)N1CCc2c([nH]c3ccccc23)C1c1cccnc1 (stereo unspecified)
inactive: [1] -15.2% | [2] -34.6% | [3] -21.6% | [4] 6.55% | [5] 5.65% | [6] -40.5%

COc1ccc(C(O)C(NCCO)c2ccccc2)cc1 (stereo unspecified)
inactive: [1] -1.3% | [2] -19.5% | [3] 4.8% | [4] 7.15% | [5] -3.85% | [6] 7.85%

O=C1c2ccccc2-c2c1cccc2[N+](=O)[O-]
inactive: [1] 48% | [2] 23.9% | [3] 9.55% | [4] -62.5% | [5] -18.3% | [6] 42.5%

CCN(CC)c1ccc(N=Nc2ccc([N+](=O)[O-])cc2OC(=O)/C=C/c2ccccc2)c(OC(=O)/C=C/c2ccccc2)c1
inactive: [1] -17.6% | [2] -47.9% | [3] -12.9% | [4] 5.6% | [5] -32.5% | [6] -22.8%

CCCCCCCCCCCCCCCCS(=O)(=O)N/N=C/c1ccccc1O
inactive: [1] 25.9% | [2] 26.2% | [3] 30.2% | [4] 18.2% | [5] 6.2% | [6] 20.2%

O=C(O)c1cccc2c1cc(Br)c1ccccc12
inactive: [1] 22.6% | [2] 23.2% | [3] 32% | [4] -42.5% | [5] 15.8% | [6] 24.7%

O=NN(CCCl)C(=S)NC1CCCCC1
inactive: [1] 3.25% | [2] -0.15% | [3] 6.35% | [4] 7.2% | [5] -3.6% | [6] 47.8%

CC(C)Oc1c(N(C)CCO)c2cc(Cl)ccc2oc1=O
inactive: [1] -6.1% | [2] 12.4% | [3] 3.45% | [4] 19.6% | [5] 5.75% | [6] 3.05%

O=c1[nH]c2cc(Cl)ccc2nc1/C=C(\O)c1ccccc1O
inactive: [1] 3.35% | [2] -13.3% | [3] -11.2% | [4] -8.4% | [5] -28.3% | [6] -0.8%

CCS(=O)(=O)/C=C/c1cccnc1
inactive: [1] 0.45% | [2] -4.8% | [3] -11.4% | [4] -51.5% | [5] 3.05% | [6] 9.5%

COc1cc(C=O)cc(O)c1O
inactive: [1] 11.8% | [2] 3.05% | [3] -10.6% | [4] -19.2% | [5] -1.9% | [6] -0.6%

O=c1cc(-c2cccc3ccccc23)[nH]c2ncccc12
inactive: [1] -13.3% | [2] -10.7% | [3] -21.9% | [4] 13.9% | [5] -9.3% | [6] -29.5%
